Reference: PubChem BioAssay (Tox21)
A number with no mark means an inactive call. Calls of active or inactive are those of the source. The call rests on the fitted dose curve; in most records, active means well fitted curve in the direction sought with a large enough effect in the repeat runs; inconclusive means weak or mixed curves; inactive means flat fitted curve, though single readings scatter.
On the % scale 0 is the no-effect control and ±100 the full control effect.

Assay: qHTS assay to test for compound auto fluorescence at 590 nm (red) in HEK293 cells (AID 720679)
Conditions: red autofluorescence 540/590 nm; series mostly up to 91.3 µM
Source text: National Center for Advancing Translational Sciences [NCATS]
NIH Chemical Genomics Center [NCGC]
U.S. Environmental Protection Agency [EPA]
National Institutes of Environmental Health Sciences [NIEHS]
National Toxicology Program [NTP]
U.S. Food and Drug Administration [FDA]
Compound auto fluorescence often interferes with screening of the compound library against various biological targets and signaling pathways. Some of these compounds may have fluorophoric properties. Such properties may interfere with the assay outputs resulting in false positives and/or negatives. To decrease such complications and ensure the compound activities are relevant in terms of biological response, the Tox21 10K compound library was screened for auto fluorescence.
From the fluorophores used as reporter signals in our screening assays, the auto fluorescence equivalencies of compounds against three fluorophores have been evaluated: Triamterene, Fluorescein and Rose Bengal sodium for blue, green and red fluorescence, respectively. The fluorescence intensities were measured using Excitation/Emission wavelengths at 405/460nm, 485/535nm and 540/590nm for blue, green and red labels, respectively. This assay includes the red fluorescence data.
Tox21 Assay Protocol Summary:
2,000 HEK293 cells in 5 uL of culture medium containing 10% dialyzed FBS per well were dispensed into black wall/clear bottom 1536-well plates using a Multidrop Combi Dispenser (Thermo Scientific). The assay plates were incubated for 4-5 hr at 37C to allow cell attachment to the well bottom, followed by the transfer of 23 nL compound or DMSO vehicle by a pintool work station (Kalypsys, San Diego, CA). After the assay plates were incubated overnight at 37C and 5% CO2, fluorescence intensities in the assay plates were measured by an Envision (PerkinElmer, Shelton, CT) plate reader using three labels for measuring blue, green and red fluorescence at […] 460, 535 and 590nm respectively.
In the case of `CS(=O)(=O)c1ccc([C@@H](C[C@H]2CCC(=O)C2)C(=O)Nc2cnccn2)cc1Cl`, the outcome is reported as “inactive”. With `NC(=O)CCCCC(N)=O` the outcome was “inactive”. For `CCCCCCCCCCCCCCCCCC(=O)OCC(CC)CCCC` (stereo not given), the outcome was “inactive”. With `C1CCCCC1` the outcome was “inactive”. With `CCCCOC(=O)CCCCC(=O)OCCCC` the outcome was “inactive”. With `COc1ccc(C)cc1` the outcome was “inactive”. For `C=Cc1ccc(OC(C)=O)cc1`, the outcome was “inactive”. In the case of `C=C(C)c1ccccc1`, the outcome is reported as “inactive”. In the case of `COC(OC)OC`, the outcome is reported as “inactive”. With `CCCCCC` the outcome was “inactive”. For `CCCOC(=O)c1c(Cl)c(Cl)c(Cl)c(Cl)c1C(=O)OCCC`, the outcome was “inactive”. For `Nc1ccc(F)cc1`, the outcome was “inactive”. For `O=C(c1ccccc1)c1ccc(O)cc1`, the outcome was “inactive”. For `CC(=O)N[C@@H](Cc1ccc(O)cc1)C(=O)O`, the outcome was “inactive”. With `CCC(CO)(CO)CO` the outcome was “inactive”. In the case of `CCCCCCCCCCCC(=O)OCC(O)CO` (stereo not given), the outcome is reported as “inactive”. In the case of `COc1ccc(N)c([N+](=O)[O-])c1`, the outcome is reported as “inactive”. With `CC[C@H]1OC(=O)[C@H](C)[C@@H](O[C@H]2C[C@@](C)(OC)[C@@H](O)[C@H](C)O2)[C@H](C)[C@@H](O[C@@H]2O[C@H](C)C[C@H](N(C)C)[C@H]2O)[C@](C)(O)C[C@@H](C)C(=O)[C@H](C)[C@@H](O)[C@]1(C)O` the outcome was “inactive”. For `Nc1ccc(S(=O)(=O)NCc2ccccc2)cc1`, the outcome was “inactive”. In the case of `N[C@@H](Cc1cc(I)c(O)c(I)c1)C(=O)O`, the outcome is reported as “inactive”. In the case of `CCC1CCC(CCC(=O)O)C1` (stereo not given), the outcome is reported as “inactive”. For `O=C(NC(Cc1cc(=O)[nH]c2ccccc12)C(=O)O)c1ccc(Cl)cc1` (stereo not given), the outcome was “inactive”. With `O=S(=O)(Cl)c1c(Cl)cccc1Cl` the outcome was “inactive”. For `COC(=O)C1=C(C)NC(C)=C(C(=O)OC(C)(C)CN(C)CCC(c2ccccc2)c2ccccc2)C1c1cccc([N+](=O)[O-])c1` (stereo not given), the outcome was “inactive”. In the case of `CC(C)(C)CCCCCCOC(=O)c1ccccc1C(=O)OCCCCCCC(C)(C)C`, the outcome is reported as “inactive”. With `CC1CCCO1` (stereo not given) the outcome was “inactive”. For `CCCCCCC(CO)CCCC` (stereo not given), the outcome was “inactive”. For `CC(C)(O)CCc1ccccc1`, the outcome was “inactive”. With `CC(CCc1ccc(O)cc1)NCCc1ccc(O)c(O)c1` (stereo not given) the outcome was “inactive”. In the case of `CC(C)C(=O)OCCOc1ccccc1`, the outcome is reported as “inactive”. In the case of `CC(C)(C)NCC(O)COc1cccc2c1C[C@H](O)[C@H](O)C2` (stereo not given in full), the fluorescence, % of fluorescent control is reported as -0.0478% [at 18.6 µM]. With `CCSC(=O)N(CC)CC` the outcome was “inactive”. In the case of `COc1cc(OC)c2ccc(=O)oc2c1`, the outcome is reported as “inactive”. For `CNC1CCCN(c2c(F)cc3c(=O)c(C(=O)O)cn(C4CC4)c3c2OC)C1` (stereo not given), the outcome was “inactive”. With `CN=C(N)NC(=O)Nc1c(C)cccc1C` the outcome was “inactive”. In the case of `O=S(=O)(O)CO`, the outcome is reported as “inactive”. In the case of `Cc1ccc2c(c1[N+](=O)[O-])C(=O)c1ccccc1C2=O`, the outcome is reported as “inactive”. For `Nc1c(Cl)cc(Cl)cc1[N+](=O)[O-]`, the outcome was “inactive”. In the case of `COc1ccc(-c2cc(C(F)F)nn2-c2ccc(S(N)(=O)=O)cc2)cc1F`, the outcome is reported as “inactive”. For `CCCC(=O)OC(=O)CCC`, the outcome was “inactive”.
